Reference: publication PMC5700166

Legend:
Experiment in all cases: protein-binding microarray (PBM); PBM: ~300 nM protein, 6 mM HEPES pH 7.8, 80 mM KCl, 0.5 mM EDTA, 0.5 mM EGTA, 6% glycerol, 35 ng/ul poly-dIdC, 1% milk, 1 h, room temperature; Ap Aiptasia and Nv Nematostella (sea anemones) / Co Capsaspora / Aq Amphimedon (sponge) / Dm Drosophila / Hu human; RHD is the Rel homology domain; high values mean tight binding
Conditions in all cases: dsDNA, one strand shown
GST-Ap-NF-kB RHD = molecular target: T1, GST-Ap-NF-kB RHD (Exaiptasia pallida (Aiptasia), UniProt A0A913YAJ5 2-422)
T1 sequence: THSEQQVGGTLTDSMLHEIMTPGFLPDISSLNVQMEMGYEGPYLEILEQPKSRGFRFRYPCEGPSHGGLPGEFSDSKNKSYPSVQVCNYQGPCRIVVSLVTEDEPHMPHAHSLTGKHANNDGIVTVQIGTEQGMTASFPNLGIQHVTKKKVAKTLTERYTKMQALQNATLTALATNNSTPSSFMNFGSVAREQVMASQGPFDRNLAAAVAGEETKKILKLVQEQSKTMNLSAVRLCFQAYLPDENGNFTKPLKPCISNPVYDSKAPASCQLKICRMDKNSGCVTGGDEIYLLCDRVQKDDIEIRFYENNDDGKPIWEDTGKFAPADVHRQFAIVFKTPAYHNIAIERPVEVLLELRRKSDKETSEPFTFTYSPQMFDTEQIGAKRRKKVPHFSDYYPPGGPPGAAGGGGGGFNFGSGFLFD

GST-Dm-Relish = molecular target: T2, GST-Dm-Relish (Drosophila melanogaster, UniProt Q94527 99-473)
T2 sequence: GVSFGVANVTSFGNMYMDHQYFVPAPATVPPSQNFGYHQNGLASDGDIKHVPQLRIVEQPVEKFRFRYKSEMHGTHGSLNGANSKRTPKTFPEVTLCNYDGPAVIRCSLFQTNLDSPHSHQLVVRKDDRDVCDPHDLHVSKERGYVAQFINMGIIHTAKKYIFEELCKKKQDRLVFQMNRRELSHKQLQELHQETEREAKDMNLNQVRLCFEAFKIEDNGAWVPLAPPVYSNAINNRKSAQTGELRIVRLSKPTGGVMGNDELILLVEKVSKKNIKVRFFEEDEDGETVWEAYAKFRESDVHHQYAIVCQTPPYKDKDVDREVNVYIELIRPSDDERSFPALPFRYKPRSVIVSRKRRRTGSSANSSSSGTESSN

GST-Aq-NF-kB = molecular target: T3, GST-Aq-NF-kB (Amphimedon queenslandica, UniProt A9Y5G7 2-389)
T3 sequence: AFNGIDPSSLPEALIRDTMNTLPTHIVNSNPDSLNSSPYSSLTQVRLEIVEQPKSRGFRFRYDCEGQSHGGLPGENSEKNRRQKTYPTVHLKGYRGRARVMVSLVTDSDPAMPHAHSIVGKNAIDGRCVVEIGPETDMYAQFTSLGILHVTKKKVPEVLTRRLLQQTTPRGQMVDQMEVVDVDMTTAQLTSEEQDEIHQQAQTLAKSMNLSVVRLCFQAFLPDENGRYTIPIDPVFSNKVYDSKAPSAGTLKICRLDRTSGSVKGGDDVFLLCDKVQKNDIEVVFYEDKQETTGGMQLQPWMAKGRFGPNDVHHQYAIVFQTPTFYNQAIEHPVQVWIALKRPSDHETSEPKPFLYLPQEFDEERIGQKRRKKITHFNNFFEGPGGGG

[1] = molecular target: T4, GST-Nv-NF-kB (Cys allele) (Nematostella vectensis, UniProt E5G601 2-411)
T4 sequence: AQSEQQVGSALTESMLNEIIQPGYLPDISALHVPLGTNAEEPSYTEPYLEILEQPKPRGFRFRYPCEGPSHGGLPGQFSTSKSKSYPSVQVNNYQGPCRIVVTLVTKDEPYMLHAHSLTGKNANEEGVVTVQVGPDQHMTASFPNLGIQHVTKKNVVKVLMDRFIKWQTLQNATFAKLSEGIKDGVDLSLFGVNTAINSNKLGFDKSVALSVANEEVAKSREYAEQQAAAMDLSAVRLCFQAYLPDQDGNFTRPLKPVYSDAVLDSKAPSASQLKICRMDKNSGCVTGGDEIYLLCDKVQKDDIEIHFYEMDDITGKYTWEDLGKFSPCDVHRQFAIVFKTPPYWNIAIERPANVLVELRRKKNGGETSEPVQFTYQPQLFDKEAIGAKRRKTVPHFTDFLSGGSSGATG

GST-Co-NF-kB = molecular target: T5, GST-Co-NF-kB (Capsaspora owczarzaki, UniProt F1ARL5 200-546)
T5 sequence: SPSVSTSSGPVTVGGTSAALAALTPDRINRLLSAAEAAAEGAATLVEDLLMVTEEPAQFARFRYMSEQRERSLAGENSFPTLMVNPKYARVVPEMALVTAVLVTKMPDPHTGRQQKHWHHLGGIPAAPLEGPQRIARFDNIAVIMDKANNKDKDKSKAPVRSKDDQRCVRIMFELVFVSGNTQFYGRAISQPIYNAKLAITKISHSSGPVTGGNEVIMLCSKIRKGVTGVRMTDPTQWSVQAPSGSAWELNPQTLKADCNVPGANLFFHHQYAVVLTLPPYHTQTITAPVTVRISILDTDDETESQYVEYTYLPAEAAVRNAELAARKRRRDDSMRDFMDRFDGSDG

Sequence | binding signal (GST-Ap-NF-kB RHD) [z-score] | binding signal (GST-Dm-Relish) [z-score] | binding signal (GST-Aq-NF-kB) [z-score] | binding signal [1] [z-score] | binding signal (GST-Co-NF-kB) [z-score]
CCGATTAACATCAGGAATCCCAATGATGTTAATCGGGTCTTGATTCGCTTGACGCTGCTG | 1.71 | 7.14 | 1.48 |  | 
CCGATTAACATCACGGAGATCCCTGATGTTAATCGGGTCTTGATTCGCTTGACGCTGCTG | 1.39 | 4.73 | 3.81 |  | 
CCGATTAACATCAAGAAATTTCCTGATGTTAATCGGGTCTTGATTCGCTTGACGCTGCTG |  |  | 2.06 | 1.11 | 
CCGATTAACATCAAGGGCATCCCTGATGTTAATCGGGTCTTGATTCGCTTGACGCTGCTG | 1.42 | 5.6 | 2.86 |  | 
CCGATTAACATCACGGGATGTCCTGATGTTAATCGGGTCTTGATTCGCTTGACGCTGCTG | 1.47 | 3.42 | 3.06 |  | 
CCGATTAACATCAGGCAATCCCATGATGTTAATCGGGTCTTGATTCGCTTGACGCTGCTG | 1 | 2.82 | 1.38 |  | 
CCGATTAACATCACGTAAGGGATTGATGTTAATCGGGTCTTGATTCGCTTGACGCTGCTG |  |  | 2.43 | 1.34 | 
CCGATTAACATCAGGGATTAACATGATGTTAATCGGGTCTTGATTCGCTTGACGCTGCTG | 1.77 | 4.89 | 1.83 |  | 
CCGATTAACATCAGGAAACACCATGATGTTAATCGGGTCTTGATTCGCTTGACGCTGCTG | 1 | 1.77 | 1.49 |  | 
CCGATTAACATCAGGAAAGCCCATGATGTTAATCGGGTCTTGATTCGCTTGACGCTGCTG | 1.24 | 4.29 | 3.12 |  | 
CCGATTAACATCACGGCAACCCCTGATGTTAATCGGGTCTTGATTCGCTTGACGCTGCTG | 1.78 | 1.46 | 2.35 |  | 
CCGATTAACATCACGGGCTTTCCTGATGTTAATCGGGTCTTGATTCGCTTGACGCTGCTG | 1.64 | 3.81 | 4.66 |  | 
CCGATTAACATCACGGGCACCCCTGATGTTAATCGGGTCTTGATTCGCTTGACGCTGCTG | 1.72 | 2.01 | 2.04 |  | 1.34
CCGATTAACATCACGGGATTGCCTGATGTTAATCGGGTCTTGATTCGCTTGACGCTGCTG | 1.39 | 2.08 | 2.41 |  | 
CCGATTAACATCAGGAATTCCTATGATGTTAATCGGGTCTTGATTCGCTTGACGCTGCTG | 1.1 | 3.7 | 2.07 |  | 
CCGATTAACATCAGCGGAATTCCTGATGTTAATCGGGTCTTGATTCGCTTGACGCTGCTG | 1.33 | 2.27 | 1.89 |  | 
CCGATTAACATCAGGAATATTCCTGATGTTAATCGGGTCTTGATTCGCTTGACGCTGCTG |  |  | 1.34 | 1.22 | 

Sequence | binding signal (GST-Ap-NF-kB RHD) [z-score] | binding signal (GST-Dm-Relish) [z-score] | binding signal (GST-Aq-NF-kB) [z-score] | binding signal [1] [z-score] | binding signal (GST-Co-NF-kB) [z-score]
CCGATTAACATCAGGAATGCCCATGATGTTAATCGGGTCTTGATTCGCTTGACGCTGCTG | 1.27 | 1.49 | 1.96 |  | 
CCGATTAACATCAGGGCATTCCATGATGTTAATCGGGTCTTGATTCGCTTGACGCTGCTG | 1.14 | 1.84 | 2.1 |  | 
CCGATTAACATCAGGGGTGCCCATGATGTTAATCGGGTCTTGATTCGCTTGACGCTGCTG | 1.69 | 3.52 | 1.5 |  | 
CCGATTAACATCAGTACTTCCCATGATGTTAATCGGGTCTTGATTCGCTTGACGCTGCTG | 1.53 | 9.09 | 2.53 |  | 1.42
CCGATTAACATCAGGAGATCCCATGATGTTAATCGGGTCTTGATTCGCTTGACGCTGCTG | 1.24 | 4.37 | 2.7 |  | 
CCGATTAACATCACGGGATGCCCTGATGTTAATCGGGTCTTGATTCGCTTGACGCTGCTG | 1.03 | 5.65 | 3.09 |  | 
CCGATTAACATCACCGGAATTTCTGATGTTAATCGGGTCTTGATTCGCTTGACGCTGCTG | 1.27 | 1.58 | 2.45 |  | 
CCGATTAACATCACGGGATCTCCTGATGTTAATCGGGTCTTGATTCGCTTGACGCTGCTG | 2.16 | 4.06 | 3.77 |  | 
CCGATTAACATCAAGGAAATACCTGATGTTAATCGGGTCTTGATTCGCTTGACGCTGCTG | 1.2 | 3.3 | 3.81 |  | 
CCGATTAACATCAGGGTCTTATATGATGTTAATCGGGTCTTGATTCGCTTGACGCTGCTG |  |  | 2.15 | 1.26 | 
CCGATTAACATCAGGGCATCCCATGATGTTAATCGGGTCTTGATTCGCTTGACGCTGCTG | 1.37 | 5.99 | 2.34 |  | 
CCGATTAACATCACCCCCTCCCCTGATGTTAATCGGGTCTTGATTCGCTTGACGCTGCTG | 3.75 | 5.21 | 4.84 |  | 4.75
CCGATTAACATCACGGGGTGGCCTGATGTTAATCGGGTCTTGATTCGCTTGACGCTGCTG | 1.24 | 1.37 | 1.55 |  | 1.78
CCGATTAACATCAGGCAACCCCATGATGTTAATCGGGTCTTGATTCGCTTGACGCTGCTG | 1.67 | 2.62 | 1.4 |  | 1.23
CCGATTAACATCACCGGAATTCCTGATGTTAATCGGGTCTTGATTCGCTTGACGCTGCTG | 1.13 | 3.45 | 2.36 |  | 1.36
CCGATTAACATCAGGATATCCCATGATGTTAATCGGGTCTTGATTCGCTTGACGCTGCTG | 2.32 | 3 | 2.24 |  | 1.41
